Measured values from PubChem BioAssay (Tox21).
Results filed as inconclusive are left out. Entries that show only a call come without a potency. Calls of active or inactive are those of the source. Calls come from the whole dose curve.

Test: qHTS assay to identify small molecule agonists of the AP-1 signaling pathway (AID 1159526)
Settings: ME-180 (cervical carcinoma) AP-1-bla reporter, beta-lactamase FRET ratio, 5 h; series mostly up to 76.8 µM
Potency is the fitted concentration of half-maximal effect.

Compound | Potency
CC(C)C#N | inactive
CC1OC(C)OC(C)O1 (centres undefined) | inactive
Cc1cccc([N+](=O)[O-])c1 | inactive
Cc1ccc([N+](=O)[O-])cc1C | inactive
CCC[N+](=O)[O-] | inactive
COP(N)(=O)SC (centres undefined) | inactive
O=c1[nH]c(=O)[nH]c(=O)[nH]1 | inactive
O=NN1CCCCCCC1 | inactive
CCCCCCCCCl | inactive
C#CC(C)(C)NC(=O)c1cc(Cl)cc(Cl)c1 | inactive
O=C(O)c1ccccn1 | inactive
C1CN2CCN1CC2 | inactive
OC(O)C(Cl)(Cl)Cl | inactive
CNC(=O)Oc1ccccc1OC(C)C | inactive
C#CCN(C)[C@H](C)Cc1ccccc1 | inactive
CCNc1nc(NC(C)(C)C)nc(SC)n1 | inactive
OCCN(CCO)CCO | inactive

Compound | Potency
BrCCBr | inactive
O=S(=O)(c1ccc(O)cc1)c1ccc(O)cc1 | inactive
Nc1ccc(Oc2ccc(N)cc2)cc1 | inactive
CC(C)(Cl)Cl | inactive
CN(C)[C@@H]1C(=O)C(C(N)=O)=C(O)[C@@]2(O)C(=O)C3=C(O)c4c(O)cccc4[C@@](C)(O)[C@H]3C[C@@H]12 | inactive
Nc1ccccc1C(=O)O | inactive
C=CCO | inactive
c1ccc2c(c1)oc1ccccc12 | inactive
CC(C)=C[C@@H]1[C@@H](C(=O)OCc2coc(Cc3ccccc3)c2)C1(C)C | inactive
[O-][Cl+2]([O-])O | inactive
Nc1ccc(Cc2ccc(N)cc2)cc1 | inactive
COC(=O)c1ccccc1C(=O)OC | inactive
Clc1ccc(Cl)cc1 | inactive
c1cc2c3c(cccc3c1)CC2 | inactive
C=C(C)CCl | inactive
CC(NC(C)(C)C)C(=O)c1cccc(Cl)c1 (centres undefined) | 36.8 µM (active)
c1ccc(OP(Oc2ccccc2)Oc2ccccc2)cc1 | inactive
